Experimental data reported in PubChem BioAssay (NCATS).
Inconclusive results are not listed. Active and inactive are the calls of the source. Unless noted, calls come from the whole dose curve; as a rule, active = well fitted curve in the direction sought with a large enough effect; inconclusive = small, poorly fitted or top-dose-only effect, or another doubt; inactive = no such curve, though single readings can be large; an effect the other way counts as inactive or inconclusive.

Tests used:
[1] = molecular target: Cytochrome P450 2D6 (Homo sapiens) (UniProt P10635); experiment: Cytochrome P450 family 2 subfamily D member 6 (CYP2D6) small molecule antagonists: luciferase biochemical (cell-free) qHTS assay (AID 1645840; active = well fitted curve in the direction sought with a large enough effect in the repeat runs; an effect the other way counts as inactive or inconclusive; note: nearly all actives have a fitted effect of over 55% in size; note: potency is the fitted concentration of half-maximal effect)
Sequence of Cytochrome P450 2D6 (Homo sapiens) (P10635 whole entry, looked up): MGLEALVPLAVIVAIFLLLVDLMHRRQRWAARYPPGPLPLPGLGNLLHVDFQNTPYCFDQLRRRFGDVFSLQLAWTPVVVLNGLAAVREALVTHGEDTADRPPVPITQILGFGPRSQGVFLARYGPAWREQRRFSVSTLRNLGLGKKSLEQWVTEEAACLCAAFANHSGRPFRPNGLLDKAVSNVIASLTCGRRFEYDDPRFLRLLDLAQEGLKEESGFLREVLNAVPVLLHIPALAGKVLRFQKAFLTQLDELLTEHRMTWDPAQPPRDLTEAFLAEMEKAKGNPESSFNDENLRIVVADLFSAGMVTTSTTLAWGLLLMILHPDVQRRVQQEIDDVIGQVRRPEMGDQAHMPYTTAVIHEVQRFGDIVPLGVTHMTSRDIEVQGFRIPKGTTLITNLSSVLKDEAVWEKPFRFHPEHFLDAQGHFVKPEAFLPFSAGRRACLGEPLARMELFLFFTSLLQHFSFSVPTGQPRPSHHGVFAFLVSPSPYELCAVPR
Summary of the method: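 P450-Glo luminescent screen: recombinant CYP2D6 enzyme–proluciferin substrate mix preincubated with compound 10 min at room temperature, then NADPH regeneration added for 1 h at room temperature. Detection reagent added for 20 min; luciferin light read as relative luminescence units.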

[2] = molecular target: Cytochrome P450 2C9 (Homo sapiens) (UniProt P11712); experiment: Cytochrome P450 family 2 subfamily C member 9 (CYP2C9) small molecule antagonists: luciferase biochemical (cell-free) qHTS assay (AID 1645842; active = well fitted curve in the direction sought with a large enough effect in the repeat runs; an effect the other way counts as inactive or inconclusive; note: nearly all actives have a fitted effect of over 55% in size; note: potency is the fitted concentration of half-maximal effect)
Sequence of Cytochrome P450 2C9 (Homo sapiens) (P11712 whole entry, looked up): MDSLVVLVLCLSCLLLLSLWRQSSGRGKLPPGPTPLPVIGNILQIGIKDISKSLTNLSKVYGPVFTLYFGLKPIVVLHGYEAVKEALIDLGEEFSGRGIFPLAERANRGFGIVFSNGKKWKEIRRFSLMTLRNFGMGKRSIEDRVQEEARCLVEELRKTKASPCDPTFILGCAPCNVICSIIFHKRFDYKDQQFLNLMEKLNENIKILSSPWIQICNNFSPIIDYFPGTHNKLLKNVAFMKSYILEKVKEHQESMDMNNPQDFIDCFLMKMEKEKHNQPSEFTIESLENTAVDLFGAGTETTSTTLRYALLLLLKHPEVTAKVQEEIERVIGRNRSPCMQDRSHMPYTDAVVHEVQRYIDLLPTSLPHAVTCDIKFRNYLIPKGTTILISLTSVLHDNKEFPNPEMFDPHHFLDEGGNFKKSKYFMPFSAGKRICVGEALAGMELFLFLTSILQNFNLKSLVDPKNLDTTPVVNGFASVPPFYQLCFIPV
Summary of the method: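 Luminescence, after 20 min with luciferin detection reagent, reflected CYP2C9 turnover during a 1 h NADPH-driven reaction at 37C. Enzyme-substrate mix contained 0.4% bovine serum albumin and was preincubated with compound 10 min at room temperature.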

[3] = HepG2 viability counterscreen (readout 2: ATP content) against the NCATS DSHEA and TCM libraries (AID 1794840); note: 0% is about no effect
Summary of the method: (§1)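 Readout 1: cellular protease activity, GF-AFC substrate (25 uM final, 30 min, fluorescence 380/510 nm). Readout 2: ATP content by CellTiter-Glo luminescence after 30 min at RT. Both follow ~24 h exposure of HepG2 cells (1,000/well) to substances.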

[4] = HepG2 viability counterscreen (readout 1: protease activity) against the NCATS DSHEA and TCM libraries (AID 1794841);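 note: cells exposed to compounds for about 24 h before the protease read; 0% is about no effect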
Summary of the method: as §1

[5] = molecular target: Glutathione peroxidase 1 (Homo sapiens) (UniProt P07203); experiment: Primary qHTS Assay for Inhibitors of Recombinant Selenoprotein Glutathione Peroxidase 1 (GPX1) (AID 1845191); note: nearly all actives have a fitted effect of over 65% in size
Sequence of Glutathione peroxidase 1 (Homo sapiens) (P07203 whole entry, looked up): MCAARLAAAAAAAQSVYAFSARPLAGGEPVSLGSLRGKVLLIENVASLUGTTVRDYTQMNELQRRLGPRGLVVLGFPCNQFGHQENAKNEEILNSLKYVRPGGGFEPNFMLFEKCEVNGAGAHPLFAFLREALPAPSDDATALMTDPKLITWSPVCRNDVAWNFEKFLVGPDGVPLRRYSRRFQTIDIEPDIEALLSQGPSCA
Summary of the method: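 10 nM GPX1 + cpd, 30 min RT; start w/ 1 mM GSH, 0.5 mM cumene hydroperoxide, 0.5 mM NADPH, 100 nM GR, 0.01% BSA; buffer 50 mM Tris-HCl pH 7.5, 2 mM EDTA, 150 mM NaCl; Fl 340/450, 0 & 15 min.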

[6] = molecular target: Phospholipid hydroperoxide glutathione peroxidase GPX4 (Homo sapiens) (UniProt P36969); experiment: Primary qHTS Assay for Inhibitors of Recombinant Selenoprotein Glutathione Peroxidase 4 (GPX4) (AID 1845192); note: nearly all actives have a fitted effect of over 65% in size
Sequence of Phospholipid hydroperoxide glutathione peroxidase GPX4 (Homo sapiens) (P36969 whole entry, looked up): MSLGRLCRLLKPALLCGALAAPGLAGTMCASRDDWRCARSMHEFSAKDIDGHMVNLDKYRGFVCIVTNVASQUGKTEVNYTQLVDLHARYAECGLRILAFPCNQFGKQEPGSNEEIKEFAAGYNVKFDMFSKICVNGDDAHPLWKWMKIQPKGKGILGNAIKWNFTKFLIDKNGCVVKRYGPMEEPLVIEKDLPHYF
Summary of the method: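 NADPH consumption, followed by fluorescence at 340/450 nm between 0 and 15 min, reports GPX4 activity via coupled glutathione reductase (100 nM). Enzyme 200 nM was pre-exposed to compound 30 min; 0.5 mM cumene hydroperoxide and 1 mM GSH served as substrates.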

[7] = molecular target: Cytochrome P450 3A4 (Homo sapiens) (UniProt P08684); experiment: qHTS for inhibitors of CYP3A4 against the NCATS DSHEA and TCM libraries (AID 1919971);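 note: % is set by controls: 0 for no effect and ±100 for the full control effect; inhibition lowers luminescence from luciferin made by CYP3A4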
Summary of the method: (§2)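 Luminescent P450-Glo readout. Enzyme plus pro-luciferin substrate in manufacturer buffer (typically 100 mM KPO4); 15 min RT preincubation; 1x NADPH regenerating system, 30-45 min RT in the dark; detection reagent 30 min.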

[8] = molecular target: Cytochrome P450 2D6 (Homo sapiens) (UniProt P10635); experiment: qHTS for inhibitors of CYP2D6 against the NCATS DSHEA and TCM libraries (AID 1919972); note: % is set by controls: 0 for no effect and ±100 for the full control effect
Summary of the method: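 Steps: enzyme plus luciferin substrate dispensed; test substances pinned; 15 min RT; 1x NADPH regenerating solution added, 30–45 min RT protected from light; detection reagent, 30 min RT; luminescence measured. Minus-enzyme wells as background.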

[9] = molecular target: Cytochrome P450 2C9 (Homo sapiens) (UniProt P11712); experiment: qHTS for inhibitors of CYP2C9 against the NCATS DSHEA and TCM libraries (AID 1919973);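 note: luminogenic pro-luciferin CYP2C9 substrate turned into luciferin with NADPH regeneration; series mostly up to about 34 µM; % is set by controls: 0 for no effect and ±100 for the full control effect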
Summary of the method: as §2

[10] = molecular target: Cytochrome P450 2C19 (Homo sapiens) (UniProt P33261); experiment: qHTS for inhibitors of CYP2C19 against the NCATS DSHEA and TCM libraries (AID 1919974);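 note: luminescence from luciferin released by CYP2C19 oxidation of a pro-luciferin substrate; % is set by controls: 0 for no effect and ±100 for the full control effect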
Summary of the method: as §2

[11] = KB-3-1 P-gp reporter qHTS against the NCATS DSHEA and TCM libraries (AID 1919975); note: 0% is about no effect
Summary of the method: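 Cell viability by CellTiter-Glo luminescence following ~72 h compound exposure (concentration-response). Uses parental, non-P-gp-overexpressing KB-3-1 line, 500 cells/well in DMEM/10% FBS, attached ~4 h before dosing.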

[12] = molecular target: Cytochrome P450 1A2 (Homo sapiens) (UniProt P05177); experiment: qHTS for inhibitors of CYPIA2 against the NCATS DSHEA and TCM libraries (AID 1919976);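 note: light from luciferin formed by CYP1A2 from a pro-luciferin substrate; series mostly up to about 37 µM; % is set by controls: 0 for no effect and ±100 for the full control effect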
Sequence of Cytochrome P450 1A2 (Homo sapiens) (P05177 whole entry, looked up): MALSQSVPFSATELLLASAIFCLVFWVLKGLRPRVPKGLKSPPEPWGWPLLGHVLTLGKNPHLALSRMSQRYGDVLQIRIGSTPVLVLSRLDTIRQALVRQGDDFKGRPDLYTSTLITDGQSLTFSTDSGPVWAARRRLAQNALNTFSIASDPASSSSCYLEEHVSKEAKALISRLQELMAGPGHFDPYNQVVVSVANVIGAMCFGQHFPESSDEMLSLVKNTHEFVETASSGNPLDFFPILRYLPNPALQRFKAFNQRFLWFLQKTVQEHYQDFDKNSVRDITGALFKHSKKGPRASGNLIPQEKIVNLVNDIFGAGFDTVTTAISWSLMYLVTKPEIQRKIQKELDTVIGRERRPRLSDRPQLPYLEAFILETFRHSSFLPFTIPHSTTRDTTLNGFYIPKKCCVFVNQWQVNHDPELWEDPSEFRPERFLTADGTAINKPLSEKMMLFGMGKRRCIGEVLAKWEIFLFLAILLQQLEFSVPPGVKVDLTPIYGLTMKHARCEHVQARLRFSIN
Summary of the method: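 Human CYP1A2 with its pro-luciferin substrate in supplier buffer (typically 100 mM KPO4) was pre-incubated with compounds 15 min at RT. Reaction was started with 1x NADPH regeneration solution and run 30-45 min at RT in the dark, then luminescence was read after P450-Glo detection reagent (30 min RT).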

[13] = qHTS Counterscreen for compound interference against the NCATS DSHEA and TCM libraries (AID 1919978); settings: firefly luciferase detection reagent interference, luminescence;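 note: compounds preincubated with 1 µM D-luciferin or buffer before detection reagent; % of control where 0% means no effect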
Summary of the method: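 With 1 uM D-luciferin or phosphate buffer only, compounds at final 19.5 nM–39.8 uM were incubated for 15 min at room temperature. Luciferase detection reagent was then added, and luminescence was measured after a further 30 min at room temperature.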

[14] = Dual reporter qHTS for agonist of Pregnane X Receptor (hPXR) against the NCATS DSHEA and TCM libraries: Fluorescence readout (AID 1920058); note: 0% is about no effect
Summary of the method: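 hPXR-Luc HepG2 cells (2000/well) in phenol red-free medium with charcoal-stripped FBS attached for 5 h, then were exposed to compounds for about 24 h at 37 °C. Viability was read by CellTiter-Fluor fluorescence (Ex/Em 405/540 nm) after 1 h.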

[15] = molecular target: Nuclear receptor subfamily 1 group I member 2 (Homo sapiens) (UniProt O75469); experiment: Dual reporter qHTS for agonist of Pregnane X Receptor (hPXR) against the NCATS DSHEA and TCM libraries: Luminescence readout (AID 1920059); note: 0% is about no effect
Sequence of Nuclear receptor subfamily 1 group I member 2 (Homo sapiens) (O75469 whole entry, looked up): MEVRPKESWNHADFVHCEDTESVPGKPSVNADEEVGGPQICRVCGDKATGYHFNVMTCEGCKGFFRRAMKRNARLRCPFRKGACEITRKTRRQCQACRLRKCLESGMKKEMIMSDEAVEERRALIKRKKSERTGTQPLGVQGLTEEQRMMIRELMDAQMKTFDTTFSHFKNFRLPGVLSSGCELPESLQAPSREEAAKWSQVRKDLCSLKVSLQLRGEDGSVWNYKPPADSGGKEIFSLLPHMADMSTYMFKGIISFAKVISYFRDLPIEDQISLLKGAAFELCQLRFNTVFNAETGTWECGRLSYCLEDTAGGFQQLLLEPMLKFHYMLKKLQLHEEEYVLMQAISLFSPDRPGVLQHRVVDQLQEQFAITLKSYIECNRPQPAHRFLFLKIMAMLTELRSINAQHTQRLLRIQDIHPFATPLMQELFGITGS
Summary of the method: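 Luminescent PXR reporter read (ONE-Glo) after a CellTiter-Fluor viability read, following 24 h, 37C treatment of HepG2 cells stably carrying hPXR-Luc.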

[16] = molecular target: Nuclear receptor subfamily 1 group I member 2 (Homo sapiens) (UniProt O75469); experiment: Dual reporter qHTS for antagonist of Pregnane X Receptor (hPXR) against the NCATS DSHEA and TCM libraries: Luminescence Readout (AID 1920060); note: 0% is about no effect
Summary of the method: (§3)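 Rifampicin-stimulated (2 uM final) hPXR-luciferase HepG2 cells were treated for 24 h with DSNP/TCM substances. Viability came from CellTiter-Fluor fluorescence, reporter activity from ONE-Glo luminescence.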

[17] = Dual reporter qHTS for antagonist of Pregnane X Receptor (hPXR) against the NCATS DSHEA and TCM libraries: Fluorescence Readout (AID 1920061); note: 0% is about no effect
Summary of the method: as §3

[18] = molecular target: Rap guanine nucleotide exchange factor 3 (Homo sapiens) (UniProt O95398); experiment: Confirmatory qHTS for antagonist of cAMP-regulated guanine nucleotide exchange factor 3 (EPAC1) (AID 1645880); note: nearly all actives have a fitted effect of over 55% in size; note: potency is the fitted concentration of half-maximal effect
Sequence of Rap guanine nucleotide exchange factor 3 (Homo sapiens) (O95398 whole entry, looked up): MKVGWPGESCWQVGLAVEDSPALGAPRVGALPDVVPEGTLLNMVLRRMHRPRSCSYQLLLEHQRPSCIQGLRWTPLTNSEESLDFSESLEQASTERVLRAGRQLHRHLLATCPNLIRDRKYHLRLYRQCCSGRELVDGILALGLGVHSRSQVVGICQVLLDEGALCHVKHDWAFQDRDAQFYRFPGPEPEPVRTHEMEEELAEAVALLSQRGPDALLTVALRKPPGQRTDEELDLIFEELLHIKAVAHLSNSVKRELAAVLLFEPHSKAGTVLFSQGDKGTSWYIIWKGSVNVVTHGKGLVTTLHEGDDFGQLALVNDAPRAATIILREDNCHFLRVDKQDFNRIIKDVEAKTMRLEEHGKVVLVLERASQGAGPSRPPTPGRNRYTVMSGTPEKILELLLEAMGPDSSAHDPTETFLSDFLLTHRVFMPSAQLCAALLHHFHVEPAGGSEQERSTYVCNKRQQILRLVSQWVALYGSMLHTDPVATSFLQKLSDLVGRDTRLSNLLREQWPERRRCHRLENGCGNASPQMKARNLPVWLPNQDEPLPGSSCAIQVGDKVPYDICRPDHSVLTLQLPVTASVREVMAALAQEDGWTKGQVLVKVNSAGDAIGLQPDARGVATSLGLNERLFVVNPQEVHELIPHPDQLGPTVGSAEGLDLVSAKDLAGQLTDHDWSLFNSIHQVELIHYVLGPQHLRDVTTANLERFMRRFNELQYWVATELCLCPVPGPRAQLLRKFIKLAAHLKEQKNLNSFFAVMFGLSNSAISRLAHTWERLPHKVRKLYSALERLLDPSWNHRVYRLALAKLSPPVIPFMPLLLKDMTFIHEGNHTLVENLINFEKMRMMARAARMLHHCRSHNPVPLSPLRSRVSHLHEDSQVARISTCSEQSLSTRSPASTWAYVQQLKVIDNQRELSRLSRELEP
Summary of the method: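 Nucleotide exchange uses 100 nM EPAC1, 250 nM RAP1B-BODIPY-GDP and 50 uM GDP, with compounds in a concentration-titration series. After 5 min at room temperature, fluorescence (480 nm ex/540 nm em) is read every 5 min for 30 min. Data are normalized to control ATA and DMSO.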

[19] = molecular target: Rap guanine nucleotide exchange factor 3 (Homo sapiens) (UniProt O95398); experiment: Confirmatory qHTS for agonist of cAMP-regulated guanine nucleotide exchange factor 3 (EPAC1) (AID 1645881);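 note: EPAC1 catalysed release of BODIPY-GDP from Rap1B seen as fluorescence loss; 100% = effect of cAMP agonist control; nearly all actives have a fitted effect of over 75% in size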
[20] = molecular target: Rap guanine nucleotide exchange factor 4 (Homo sapiens) (UniProt Q8WZA2); experiment: Confirmatory qHTS for agonist of cAMP-regulated guanine nucleotide exchange factor 4 (EPAC2) (AID 1645884);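 note: nucleotide exchange releases bodipy-GDP from Rap1 and this lowers its fluorescence; % is set by controls: 0 for no effect and ±100 for the full control effect; nearly all actives have a fitted effect of over 65% in size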
Sequence of Rap guanine nucleotide exchange factor 4 (Homo sapiens) (Q8WZA2 whole entry, looked up): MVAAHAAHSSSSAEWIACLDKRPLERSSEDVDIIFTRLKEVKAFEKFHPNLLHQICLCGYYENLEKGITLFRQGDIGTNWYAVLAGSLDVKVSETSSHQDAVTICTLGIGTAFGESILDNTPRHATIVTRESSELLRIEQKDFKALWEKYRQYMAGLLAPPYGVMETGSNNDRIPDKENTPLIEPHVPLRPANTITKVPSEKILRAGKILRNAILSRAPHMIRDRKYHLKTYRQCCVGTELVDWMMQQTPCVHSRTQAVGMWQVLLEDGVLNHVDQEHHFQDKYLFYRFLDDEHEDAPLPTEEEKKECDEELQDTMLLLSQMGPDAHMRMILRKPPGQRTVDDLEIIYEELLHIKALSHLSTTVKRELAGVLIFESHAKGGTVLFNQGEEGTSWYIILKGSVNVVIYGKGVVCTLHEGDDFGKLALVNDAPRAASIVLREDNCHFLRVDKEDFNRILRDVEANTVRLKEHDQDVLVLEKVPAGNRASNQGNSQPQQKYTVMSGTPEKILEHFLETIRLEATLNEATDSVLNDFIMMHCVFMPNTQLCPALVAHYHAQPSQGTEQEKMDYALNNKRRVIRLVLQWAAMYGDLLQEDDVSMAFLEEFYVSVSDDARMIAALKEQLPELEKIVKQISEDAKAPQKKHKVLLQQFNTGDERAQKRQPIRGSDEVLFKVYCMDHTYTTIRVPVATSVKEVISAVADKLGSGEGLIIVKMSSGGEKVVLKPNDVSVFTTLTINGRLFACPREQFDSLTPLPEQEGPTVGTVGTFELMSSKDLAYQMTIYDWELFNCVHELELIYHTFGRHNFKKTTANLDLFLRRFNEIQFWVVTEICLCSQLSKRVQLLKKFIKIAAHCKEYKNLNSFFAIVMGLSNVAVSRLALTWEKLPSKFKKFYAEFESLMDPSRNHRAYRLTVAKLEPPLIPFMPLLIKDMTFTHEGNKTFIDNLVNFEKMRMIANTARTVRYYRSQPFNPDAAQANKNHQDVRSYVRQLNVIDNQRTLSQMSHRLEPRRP

[21] = molecular target: Rap guanine nucleotide exchange factor 4 (Homo sapiens) (UniProt Q8WZA2); experiment: Confirmatory qHTS for antagonist of cAMP-regulated guanine nucleotide exchange factor 4 (EPAC2) (AID 1645885); note: nearly all actives have a fitted effect of over 25% in size; note: potency is the fitted concentration of half-maximal effect
[22] = molecular target: Rap guanine nucleotide exchange factor 3 (Homo sapiens) (UniProt O95398); experiment: Counterscreen qHTS for antagonist of cAMP-regulated guanine nucleotide exchange factor 3 (EPAC1) (AID 1645888);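 note: fluorescence loss as bound BODIPY-GDP is released from Rap1B; % of control where 0% means no effect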
Summary of the method: (§4)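 Rap1B-BODIPY-GDP 250 nM + GDP 50 uM; cpds 7-pt, final 9.74 nM–152 uM (activator mode) or from 7.32 nM upwards (inhibitor mode); RT; FI 480/540 nm at 5 and 30 min, then ± cAMP, reread.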

[23] = molecular target: Rap guanine nucleotide exchange factor 3 (Homo sapiens) (UniProt O95398); experiment: Counterscreen qHTS for agonist of cAMP-regulated guanine nucleotide exchange factor 3 (EPAC1) (AID 1645889); note: % of control where 0% means no effect; nearly all actives have a fitted effect of over 40% in size
Summary of the method: as §4

[24] = molecular target: Tumor susceptibility gene 101 protein (Homo sapiens) (UniProt Q99816); experiment: qHTS Assay for Iinhibitors of HIV-1 Budding by Blocking the Interaction of PTAP/TSG101: Hit Validation (AID 651600); note: potency is the fitted concentration of half-maximal effect; nearly all actives have a fitted effect of over 70% in size
Sequence of Tumor susceptibility gene 101 protein (Homo sapiens) (Q99816 whole entry, looked up, the tested form may be a part): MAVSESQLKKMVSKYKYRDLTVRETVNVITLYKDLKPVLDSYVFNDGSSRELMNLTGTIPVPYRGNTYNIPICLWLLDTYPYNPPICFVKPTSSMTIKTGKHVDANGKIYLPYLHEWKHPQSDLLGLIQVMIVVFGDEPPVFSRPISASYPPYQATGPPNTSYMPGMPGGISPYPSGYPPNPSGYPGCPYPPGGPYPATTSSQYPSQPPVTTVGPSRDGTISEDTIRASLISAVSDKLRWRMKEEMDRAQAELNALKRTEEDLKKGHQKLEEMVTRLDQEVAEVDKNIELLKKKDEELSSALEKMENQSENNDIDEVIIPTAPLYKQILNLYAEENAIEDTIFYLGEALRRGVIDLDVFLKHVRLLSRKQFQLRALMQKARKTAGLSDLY
Summary of the method: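 FITC-PTAP peptide (50 nM final) binding to Tsg101 binding domain (10 uM final) was measured by polarization after 20 min at r.t. with compounds, in 10 mM HEPES pH 7.5 buffer with 0.15 M NaCl and 0.01% Tween 20.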

CN1C(=O)c2ccccc2Sc2ccc(NC(=O)Cc3ccc(Cl)cc3)cc21
active: Potency [1] 6.01 µM | Potency [2] 12 µM

Cc1ccc(NC(=O)CSc2nc3ccccc3c3nc(CCn4cncc4C)nn23)cc1F
active: Potency [1] 3.79 µM | Potency [2] 0.536 µM

CCc1cccc(CC)c1-n1c(CC(C)C)c(C(=O)N2CCNCC2)cc(-c2nc(-c3ccc(Cl)cc3)cs2)c1=O
active: Potency [1] 9.52 µM | Potency [2] 10.7 µM

Cc1ccc(C2=CC(c3ccccc3C)n3c(nc4ccccc43)N2)cc1 (stereo unspecified)
active: Potency [1] 9.52 µM | Potency [2] 3.38 µM

Cc1ccc2nc(NC(=O)CSc3nccn3Cc3ccccc3)sc2c1
active: Potency [1] 8.49 µM | Potency [2] 9.52 µM

CCCOCc1cc(CN2CCN(c3ccccc3OC)CC2)c(O)c2ncccc12
active: Potency [1] 13.5 µM | Potency [2] 7.56 µM

O=C(NCc1ccco1)c1ccc2c(c1)N(Cc1cccc(Cl)c1)C(=O)c1ccccc1S2=O (stereo unspecified)
active: Potency [1] 1.2 µM | Potency [2] 1.34 µM

COc1ccccc1C(=O)Oc1ccc(C(c2c(C)[nH][nH]c2=O)c2c(C)[nH][nH]c2=O)cc1
inactive: Potency [1]
active: Potency [2] 10.7 µM

OCC=Cc1ccccc1
inactive: Potency [1] | outcome [3] | outcome [4] | Potency [5] | Potency [6] | outcome [7] | outcome [8] | outcome [9] | outcome [10] | outcome [11] | outcome [12] | max response [13] 2.25% | outcome [14] | outcome [15] | outcome [16] | outcome [17]
active: Potency [2] 19 µM

COc1ccc(CCNC(=O)Cn2nc(C)c3c(C)n(-c4ccc(C)cc4)nc3c2=O)c(OC)c1
active: Potency [1] 8.49 µM | Potency [2] 8.49 µM | Potency [18] 67.5 µM
inactive: Potency [19] | Potency [20] | outcome [21] inactive [at 12.7 µM] | Potency [22] | Potency [23]

Cc1ccc2c(c1)-c1c(c(C(=O)N3CCN(c4cc(C)ccc4C)CC3)nn1C)CS2
inactive: Potency [1] | Potency [18] | Potency [19] | Potency [20] | Potency [22]
active: Potency [24] 18.3 µM | Potency [2] 2.39 µM | Potency [21] 3.79 µM

COc1ccc(C=CC(=O)O)cc1
inactive: Potency [1] | Potency [2] | Potency [5] | Potency [6]

Cc1cccn2c(=O)cc(CSc3nnc(NC(=O)COc4ccccc4)s3)nc12
inactive: Potency [1] | Potency [19] | Potency [21] | Potency [22] | Potency [23]
active: Potency [2] 6.74 µM | Potency [18] 67.5 µM

CC(C)(C)c1ccc(-c2nc(SCCCOc3ccccc3)n3[nH]c(=O)cc3n2)cc1
active: Potency [2] 10.7 µM | Potency [18] 60.1 µM
inactive: Potency [1] | Potency [19] | Potency [20] | Potency [21] | Potency [22] | Potency [23]

Oc1c(C(c2ccccc2)N2CCN(c3cccc(Cl)c3)CC2)sc2nc(-c3ccco3)nn12 (stereo unspecified)
active: Potency [1] 13.5 µM | Potency [2] 5.35 µM | Potency [18] 47.8 µM
inactive: Potency [19] | Potency [20] | outcome [21] inactive [at 12.7 µM]

CC1=C(C(=O)Nc2cccc(CN)c2)C(c2ccccc2Cl)N=C(Nc2nc3ccccc3o2)N1 (stereo unspecified)
active: Potency [1] 3.38 µM | Potency [2] 5.35 µM
